Each structure is given as a SMILES string. Values joined by “and” are separate entries in the source; they are usually repeats but may differ in a detail not shown here. Equal values may be shown once. A number with no mark means an inactive call. Active and inactive are the calls of the source.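 The calls were made as follows: active = compounds whose dose series gives a full or clear partial fitted curve of increased nuclear translocation; inconclusive = weak partial curve or effect only at the top dose; inactive = no dose-dependent translocation response.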 A value given as a limit tells only on which side of the number the result lay.
Potency is read from the fitted curve at half-maximal effect.

Glucocorticoid receptor (Homo sapiens), sequence (P04150 whole entry, looked up): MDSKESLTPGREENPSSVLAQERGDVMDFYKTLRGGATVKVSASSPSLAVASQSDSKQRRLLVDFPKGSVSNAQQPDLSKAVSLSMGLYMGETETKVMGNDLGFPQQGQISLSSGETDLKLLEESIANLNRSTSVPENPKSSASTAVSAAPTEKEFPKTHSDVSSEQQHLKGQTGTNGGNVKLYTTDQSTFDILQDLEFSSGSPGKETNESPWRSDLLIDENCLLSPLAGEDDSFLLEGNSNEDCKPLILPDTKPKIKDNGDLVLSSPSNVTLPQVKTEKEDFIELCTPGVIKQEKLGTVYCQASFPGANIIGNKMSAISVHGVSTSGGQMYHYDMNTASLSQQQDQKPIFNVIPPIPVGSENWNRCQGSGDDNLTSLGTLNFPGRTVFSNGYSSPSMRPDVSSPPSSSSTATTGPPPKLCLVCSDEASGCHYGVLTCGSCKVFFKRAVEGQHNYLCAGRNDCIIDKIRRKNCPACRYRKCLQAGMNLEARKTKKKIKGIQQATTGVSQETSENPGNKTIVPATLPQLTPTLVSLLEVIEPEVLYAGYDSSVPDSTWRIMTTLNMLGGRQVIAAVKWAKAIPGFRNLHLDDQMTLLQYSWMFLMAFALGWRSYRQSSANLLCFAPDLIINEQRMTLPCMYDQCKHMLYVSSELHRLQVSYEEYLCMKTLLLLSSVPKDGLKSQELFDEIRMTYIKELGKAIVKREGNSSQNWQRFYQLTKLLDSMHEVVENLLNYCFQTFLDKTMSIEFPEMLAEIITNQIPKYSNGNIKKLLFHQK

For this experiment, the target named is Glucocorticoid receptor (Homo sapiens) (UniProt P04150). Nature of the experiment: GR-GFP Redistribution (AID 450). Particulars: U2OS GR-GFP nuclear translocation, laser cytometry, 2 h. An excerpt:
NIH Molecular Libraries Screening Centers Network [MLSCN]
NIH Chemical Genomics Center [NCGC]
The glucocorticoid receptor (GR) Redistribution assay (BioImage) enables the visualization of GR cytoplasmic to nuclear translocation by the use of a GR-GFP fusion. GR is normally cytosolic, however ligands such as dexamethasone, cause nuclear translocation where the protein binds to response elements and interacts with various co-factors to modulate transcription. Because both functional agonists and antagonists can induce nuclear translocation, this assay can detect ligands regardless of their effects on gene expression. GR-GFP expressing U20S cells were used here. Dexamethasone was the positive control for translocation and data normalization. Detection of nuclear translocation was performed in 1536-well plates using the Acumen laser scanning plate cytometer (TTP LabTech). Validation of this assay and a detailed protocol have been described.
NCGC Assay Protocol Summary:
GR-GFP U2OS cells were maintained in DMEM with Glutamax and high glucose, 1% v/v penicillin-streptomycin, and 0.5 mg/mL Geneticin. For cell culture, 10% […] fetal bovine serum (FBS) was used (Invitrogen #26140-079). For cell plating 10% dextran, charcoal-stripped FBS (Hyclone SH30068.03) was used. U2OS cells were trypsin treated, suspended in medium, and passed through a 40 um basket filter. The cells were seeded at 600 cells/5 uL/well into clear-bottom black sided 1536-well plates and incubated for approximately 20 hrs, 37degC, 5%, CO2 in a tissue culture incubator. Twenty-three nL of compound was delivered by pin tool and the plates were incubated as above for 2 hrs. The compounds were tested as a 7-point titration ranging from 46 uM to 0.6 nM. The cells were fixed using the Kalypsys Washer/Dispenser station. The fixing protocol involved aspiration of the cell media, addition of 6 uL/well of PBS, aspiration of PBS, addition of 5uL/well of 100% methanol, aspiration of methanol, and addition of 3 uL/well PBS with 1.5 uM propidium iodide (PI). The plates were read by the Acumen Explorer using a 1 x 8 um scan of the whole well area. PI fluorescence triggered the collection of PI and GFP signals. A nuclei population was defined by a 10 to 100 um width and depth filter that eliminated small and large fluorescent particles. Two subpopulations of nuclei were then defined by peak intensity of GFP fluorescence to obtain translocated and untranslocated objects. The number of translocated objects was used for data normalization.
Keywords: NIH Roadmap, MLSCN, MLI, MLSMR, sOGT, qHTS, NCGC
For `COc1cc(C(=O)OC2C[C@H]3CC[C@@H](C2)N3C)ccc1O` (stereo not given in full), the Potency is more than 20.6 µM.
For `CC(=O)N[C@@H]1CCSC1=O`, the Potency was more than 20.6 µM.
For `C=C1C/C(=C\C)C(=O)O[C@@H]2CCN3CC=C(COC(=O)[C@@]1(C)O)[C@H]23`, the Potency is more than 20.6 µM.
Next, `C=C(C)[C@H]1[C@H]2OC(=O)[C@@H]1[C@]1(O)C[C@H]3O[C@]34C(=O)O[C@H]2[C@@]14C`: more than 20.6 µM; `C[N+]1([O-])[C@@H]2CC(OC(=O)[C@@H](CO)c3ccccc3)C[C@@H]1[C@H]1O[C@H]12` (stereo not given in full): > 20.6 µM and > 46 µM; `C/C=C1\C[C@H](C)[C@@](O)(CO)C(=O)OCC2=CCN3CC[C@@H](OC1=O)[C@@H]23`: more than 20.6 µM.
Next, `C=C1[C@@H]2C[C@@]3([C@H]1O)[C@H]1C[C@@H]4[C@@]5(C)CC[C@H](O)[C@]4([C@H]1N(CC)C5)[C@H]3C[C@H]2O`: more than 20.6 µM; `C[C@H]1CN(C2CCC(C#N)(c3ccc(F)cc3)CC2)CC[C@@]1(C(=O)O)c1ccccc1` (stereo not given in full): more than 20.6 µM.
Take `CO[C@@H](C)[C@](O)(C(=O)OCC1=CCN2CC[C@@H](O)[C@H]12)C(C)C`: the Potency was more than 20.6 µM.
For the compound `COc1ccc(C[C@H]2c3cc(OC)c(OC)cc3CCN2C)cc1OC`, the Potency was > 20.6 µM and > 46 µM.
As to `C[C@H]1CC[C@@H]2[C@@H](C)C(=O)O[C@H]3O[C@@]4(C)CC[C@H]1[C@@]32OO4`, the Potency is more than 20.6 µM.
Consider `CN1CCC2=C[C@H](O)[C@@H]3OC(=O)c4cc5c(cc4[C@H]3[C@H]21)OCO5`, for which the Potency is more than 20.6 µM.
As to `Oc1ccc2c3c1O[C@H]1[C@@H](O)CC[C@]4(O)[C@H](C2)N(CC2CCC2)CC[C@@]314`, the Potency was more than 20.6 µM.
Take `C[C@]12CC[C@H](O)C[C@@H]1CC[C@H]1[C@H]2CC[C@]2(C)C(=O)CC[C@@H]12`: the Potency is > 46 µM and > 20.6 µM.
Consider `COc1cc(N)c(Cl)cc1C(=O)N[C@@H]1CN2CCC1CC2`, for which the Potency was more than 46 µM.
Then `CN1[C@@H](C[C@@H](O)c2ccccc2)CCC[C@@H]1C[C@H](O)c1ccccc1`, with more than 20.6 µM; and `O=C(NCNC(=O)N[C@H]1C(=O)NC(=O)N1CO)N[C@H]1C(=O)NC(=O)N1CO`, with more than 20.6 µM.
Next, `C[N+]1=Cc2cc3c(cc2CC1)OCO3`: more than 46 µM.
Next, `O=C(OC1CCN(CCCl)CC1)C(c1ccccc1)c1ccccc1`: more than 46 µM; `C=C1[C@@H]2CC[C@H]3[C@@]4(C)C[C@@H](O[C@@H]5O[C@H](CO)[C@H](OS(=O)(=O)O)[C@@H](OS(=O)(=O)O)[C@@H]5OC(=O)CC(C)C)C[C@@H](C(=O)O)[C@H]4CC[C@@]3(C2)[C@H]1O`: more than 20.6 µM; `CCCN(CCC)C(=O)Cc1c(-c2ccc(Cl)cc2)nc2c(Cl)cc(Cl)cn12`: more than 46 µM.
Consider `CC(C)[C@@]1(NC(=O)[C@@H]2C[C@H]3c4cccc5[nH]cc(c45)C[C@@H]3N(C)C2)O[C@]2(O)[C@H]3CCCN3C(=O)[C@H](Cc3ccccc3)N2C1=O`, for which the Potency is more than 20.6 µM.
As to `CN1C[C@H](CO)C=C2c3cccc4[nH]cc(c34)C[C@@H]21`, the Potency is more than 20.6 µM.
In the case of `CC[C@H](CO)NC(=O)[C@H]1C=C2c3cccc4[nH]cc(c34)C[C@@H]2N(C)C1`, the Potency was more than 20.6 µM.
As to `COc1cc2c(cc1O)[C@H]1Cc3ccc(OC)c(O)c3CN1CC2`, the Potency is more than 20.6 µM.
Then `C[N+]1(C)CCO[C@](O)(c2ccc(-c3ccc([C@]4(O)C[N+](C)(C)CCO4)cc3)cc2)C1`, with more than 20.6 µM; and `COC1=C[C@H]2C3=C([C@H]2C1=O)[C@H](NC(C)=O)CCc1cc(OC)c(OC)c(OC)c13`, with more than 20.6 µM.
Turning to `C#C[C@@]1(O)CC[C@@H]2[C@@H]3CCC4=CC(=O)CC[C@@]4(C)[C@H]3CC[C@]21C`, the Potency is 0.155 µM (active).
As to `COC1=CC(=O)O[C@@H](/C=C\c2ccccc2)C1`, the Potency was more than 20.6 µM.
Turning to `CCN1C[C@]2(C)CC[C@H](O)[C@@]34[C@@H]5CC6[C@@H](OC)C[C@@](O)([C@@H]5[C@@H]6O)[C@H](C[C@@H]23)[C@H]14`, the Potency is more than 20.6 µM.
For `CNC[C@H](O)c1ccc(O)c(OC)c1`, the Potency was more than 20.6 µM.
With `COc1cc2c(cc1O)C[C@H]1c3c(cc(O)c(OC)c3-2)CCN1C`, the Potency was > 20.6 µM and > 46 µM.
In the case of `C[C@H]1CC[C@@]2(NC1)O[C@@H]1C[C@H]3[C@@H]4CC=C5C[C@@H](O)CC[C@]5(C)[C@@H]4CC[C@]3(C)[C@@H]1[C@@H]2C`, the Potency is more than 20.6 µM.
Regarding `CC(C)c1ccc(C(c2c(O)c3ccccc3oc2=O)c2c(O)c3ccccc3oc2=O)cc1`, the Potency is more than 46 µM.
With `O=c1ccc2cc(O[C@H]3O[C@@H](CO)[C@@H](O)[C@@H](O)[C@@H]3O)c(O)cc2o1`, the Potency was more than 20.6 µM.
`Clc1ccc(CO[C@@H](Cn2ccnc2)c2ccc(Cl)cc2Cl)cc1`: the Potency is more than 20.6 µM.
Regarding `Cc1nc2cnc(N3CCNCC3)nc2n(C)c1=O`, the Potency was more than 9.22 µM.
As for `CCNC[C@H](O)c1cccc(O)c1`, the Potency is more than 20.6 µM.
Consider `Nc1c(C(=O)NCc2ccco2)c2nc3ccccc3nc2n1Cc1ccc(F)cc1`, for which the Potency is more than 20.6 µM.
As to `CC(C)c1c(CN(C)[C@@H](C)Cc2ccccc2)n(C)n(-c2ccccc2)c1=O`, the Potency was more than 20.6 µM.
